Measured values taken from PubChem BioAssay (NCI).
The panel holds about 83,000 compounds, 20% with a hit somewhere; the sample as a whole holds those more often.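 Method: cells in 96-well plates; compound added at one concentration; 48 h incubation; percent growth measured; values under 10 scored active.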 Values without a mark were called inactive. Activity calls are given as the source filed them.

Test system: OVCAR-3 ovarian
Experiment: NCI-60 one-dose screen, 48 h (100 = growth as untreated, 0 = no growth, -100 = all killed)
Conditions: 10 µM

Structure (SMILES)	growth
COc1ccc(-c2csc(NC(=O)c3ccc(Cc4n[nH]c(=O)c5cccnc45)cc3)n2)cc1	103%
COc1cc(-c2nn(-c3cccc(NC(=O)CCN4CCN(Cc5ccccc5)CC4)c3)cc2-c2ccncc2)ccc1Cl	7.04% (active)
COc1cc2cc(Oc3ccc(NC(=O)c4cc(C(F)(F)F)cc(C(F)(F)F)c4)cc3)c(C)nc2cc1OC	15.2%
C[C@]12CCC3c4ccc(O)cc4C[C@@H](CCCCCCCCCS(=O)CCCC(F)(F)C(F)(F)F)C3C1CC[C@@H]2O (some centres not stated)	88.4%
Cc1cc(Cl)ccc1Nc1nc(C(F)(F)F)ccc1C(=O)N/N=C/c1cccc(O)c1	35.9%
COc1cc(C(=O)/C=C/c2c[nH]c3ccccc23)cc(OC)c1OC	-8.84% (active)
CCOC(=O)CC(S(=O)(=O)c1ccccc1)S(=O)(=O)c1ccccc1	63.1%
CCNCC(=O)Nc1ccc(C(=O)OCC)cc1	99.9%
CCCc1cn(CC(=O)Nc2nc3ccccc3s2)nn1	107%
COc1cc2cc(Oc3ccc(NC(=O)Nc4ccc(Cl)c(C(F)(F)F)c4)cc3)c(C)nc2cc1OC	-27.3% (active)
COc1cc(/C=C2\CCCC3=C2NC(N)=NC3c2cc(OC)c(OC)c(OC)c2)cc(OC)c1OC (configuration not stated)	-17.7% (active)
COc1ccc(-c2cc(-c3ccc(Cl)cc3)nc(SCCCCCCC(=O)NO)n2)cc1OC	75.5%
COc1cc2ncnc(NC3CCC(O)CC3)c2cc1OC (configuration not stated)	111%
COc1cc(C)ccc1Oc1nc(Nc2ccc(N3CCOCC3)cc2)ncc1NC(=O)Nc1cc(C(F)(F)F)cc(C(F)(F)F)c1	51.9%
CCC(C)[C@H](NC(C)=O)C(=O)N[C@@H](CCCNC(=N)N)C(=O)N[C@@H](CCCCN)C(=O)N[C@@H](CC1CCC(O)CC1)C(=O)NC(C(=O)N[C@@H](CCSC)C(=O)N[C@@H](CCCNC(=N)N)C(=O)N[C@@]1(C)CCC/C=C\CCC[C@@](C)(C(=O)NC(C(=O)N[C@@H](CCC(=O)O)C(=O)N[C@@H](CC(C)C)C(=O)N[C@H](C(=O)N[C@@H](CCC(=O)O)C(N)=O)C(C)C)[C@@H](C)O)NC(=O)[C@H](CCC(N)=O)NC(=O)[C@H](CC(C)C)NC(=O)[C@H](CC(C)C)NC1=O)[C@@H](C)O (some centres not stated)	104%
CN1C(=O)C2(Nc3cc(Cl)ccc3S2)c2cc(Cl)ccc21 (configuration not stated)	95.9%
CC(=O)Nc1ccc2c(c1)C(=O)c1cccc(C(=O)O)c1-2	118%
O=C(CNc1nnc(-c2cccnc2SCc2ccccc2)s1)Nc1nc(Cl)cc(Cl)n1	106%
CCOC(=O)c1cc(C(=O)c2cc(OC)c(OC)c(OC)c2)n2nc(C)ccc12	12.5%
COc1cc(/C=C/c2cc(/C=C/c3ccc(O)c(OC)c3)[nH]c(=O)n2)ccc1O	59.3%
O=C1CSC(=S)N1/N=C/c1ccc(Cl)s1	104%
COc1ccc(-c2onc(N)c2-c2cc(OC)c3c(c2)OCO3)cc1	-1.21% (active)
COc1cc(/C=C/c2cc(/C=C/c3ccc(O)c(OC)c3)n(C(=O)Nc3ccc(C)cc3)n2)ccc1O	-34.1% (active)
COc1cc(NC(=O)Nc2cnc(Nc3ccc(N4CCOCC4)cc3)nc2Oc2cccc(OC)c2)cc(OC)c1	41.7%
CC(=O)N[C@H](C(=O)N[C@@H](CCCNC(=N)N)C(=O)N[C@@H](CCCCN)C(=O)N[C@@H](CCCNC(=N)N)C(=O)NC(C(=O)N[C@@H](CC(C)C)C(=O)N[C@@H](CCCNC(=N)N)C(=O)N[C@@]1(C)CCC/C=C\CCC[C@@](C)(C(=O)N[C@@H](CCCNC(=N)N)C(=O)N[C@@H](CCC(=O)O)C(=O)N[C@@H](CC(C)C)C(=O)N[C@H](C(=O)N[C@@H](CCC(=O)O)C(N)=O)C(C)C)NC(=O)[C@H](CCC(N)=O)NC(=O)[C@H](CC(C)C)NC(=O)[C@H](CC(C)C)NC1=O)[C@@H](C)O)C(C)C (some centres not stated)	16.8%
Oc1ccc(/C=N/N=C2c3ccccc3-c3ccccc32)c(O)c1	83.5%
C[C@@H](C[C@H](CCO)c1ccccc1)c1ccc2ccccc2c1	-88% (active)

Test system: HS 578T breast
Experiment: as above
Conditions: 10 µM

Structure (SMILES)	growth
Oc1cccc(-c2nc3sccn3c2-c2ccncn2)c1	81.7%
CCOC(=O)c1cc(C(=O)c2cc(OC)c(OC)c(OC)c2)n2ccc(-c3cc[n+](CC(=O)c4cc(OC)c(OC)c(OC)c4)cc3)cc12	69.4%
C[C@H]1[C@H](OC(=O)CCC(=O)O)O[C@@H]2O[C@]3(C)CC[C@H]4[C@H](C)CC[C@@H]1[C@@]24OO3	47.2%
COc1ccc(C(=O)N/N=C/c2cc(C(F)(F)F)ccc2Cl)cc1	92.6%
COc1ccc(-c2cc(-c3ccc(Cl)cc3)nc(SCCCC(=O)NO)n2)cc1OC	29.2%
CCC(=O)OC1CCC2C3CCC(=O)OC3C(C)(CCC(=O)O)CC12C (configuration not stated)	-28.7% (active)
OCC1OC(n2ccc3c(NO)ncnc32)C(O)C1O (configuration not stated)	-11% (active)
CC(C)(C)c1ccc(S(=O)(=O)N[C@H]2CC[C@H]3[C@@H]4CCc5cc(O)c([N+](=O)[O-])cc5[C@H]4CC[C@]23C)cc1	61.6%
COc1cc(-c2nn(-c3cccc(NC(=O)CCNc4ccc(N5CCOCC5)cc4)c3)cc2-c2ccncc2)ccc1Cl	29.7%
COc1cc(-c2nn(-c3cccc(NC(=O)CN4CCOCC4)c3)cc2-c2cccnc2)ccc1Cl	76.3%
O=C(CCCSc1nc(-c2ccccc2)cc(-c2ccc(Cl)cc2)n1)NO	50.9%
CC(C)N(CCOc1cccc(-c2nc3sccn3c2-c2ccnc(S(C)(=O)=O)n2)c1)C(C)C	95.8%
O=C(CCC(C(=O)c1ccccc1)c1ccccc1)c1ccccc1 (configuration not stated)	80.1%
COc1ccc(-c2csc(NC(=O)c3ccc(Cc4n[nH]c(=O)c5cccnc45)cc3)n2)cc1	99.1%
COc1cc(-c2nn(-c3cccc(NC(=O)CCN4CCN(Cc5ccccc5)CC4)c3)cc2-c2ccncc2)ccc1Cl	2.23% (active)
COc1cc2cc(Oc3ccc(NC(=O)c4cc(C(F)(F)F)cc(C(F)(F)F)c4)cc3)c(C)nc2cc1OC	73.1%
C[C@]12CCC3c4ccc(O)cc4C[C@@H](CCCCCCCCCS(=O)CCCC(F)(F)C(F)(F)F)C3C1CC[C@@H]2O (some centres not stated)	81.4%
Cc1cc(Cl)ccc1Nc1nc(C(F)(F)F)ccc1C(=O)N/N=C/c1cccc(O)c1	-17.5% (active)
COc1cc(C(=O)/C=C/c2c[nH]c3ccccc23)cc(OC)c1OC	49.9%
CCOC(=O)CC(S(=O)(=O)c1ccccc1)S(=O)(=O)c1ccccc1	105%

Structure (SMILES)	growth
CCNCC(=O)Nc1ccc(C(=O)OCC)cc1	97.4%
CCCc1cn(CC(=O)Nc2nc3ccccc3s2)nn1	101%
COc1cc2cc(Oc3ccc(NC(=O)Nc4ccc(Cl)c(C(F)(F)F)c4)cc3)c(C)nc2cc1OC	2.5% (active)
COc1cc(/C=C2\CCCC3=C2NC(N)=NC3c2cc(OC)c(OC)c(OC)c2)cc(OC)c1OC (configuration not stated)	37%
COc1ccc(-c2cc(-c3ccc(Cl)cc3)nc(SCCCCCCC(=O)NO)n2)cc1OC	63.7%
COc1cc2ncnc(NC3CCC(O)CC3)c2cc1OC (configuration not stated)	95.5%
COc1cc(C)ccc1Oc1nc(Nc2ccc(N3CCOCC3)cc2)ncc1NC(=O)Nc1cc(C(F)(F)F)cc(C(F)(F)F)c1	43.6%
CCC(C)[C@H](NC(C)=O)C(=O)N[C@@H](CCCNC(=N)N)C(=O)N[C@@H](CCCCN)C(=O)N[C@@H](CC1CCC(O)CC1)C(=O)NC(C(=O)N[C@@H](CCSC)C(=O)N[C@@H](CCCNC(=N)N)C(=O)N[C@@]1(C)CCC/C=C\CCC[C@@](C)(C(=O)NC(C(=O)N[C@@H](CCC(=O)O)C(=O)N[C@@H](CC(C)C)C(=O)N[C@H](C(=O)N[C@@H](CCC(=O)O)C(N)=O)C(C)C)[C@@H](C)O)NC(=O)[C@H](CCC(N)=O)NC(=O)[C@H](CC(C)C)NC(=O)[C@H](CC(C)C)NC1=O)[C@@H](C)O (some centres not stated)	-7.65% (active)
CN1C(=O)C2(Nc3cc(Cl)ccc3S2)c2cc(Cl)ccc21 (configuration not stated)	91.1%
CC(=O)Nc1ccc2c(c1)C(=O)c1cccc(C(=O)O)c1-2	109%
O=C(CNc1nnc(-c2cccnc2SCc2ccccc2)s1)Nc1nc(Cl)cc(Cl)n1	130%
CCOC(=O)c1cc(C(=O)c2cc(OC)c(OC)c(OC)c2)n2nc(C)ccc12	55.9%
COc1cc(/C=C/c2cc(/C=C/c3ccc(O)c(OC)c3)[nH]c(=O)n2)ccc1O	53.9%
O=C1CSC(=S)N1/N=C/c1ccc(Cl)s1	112%
COc1ccc(-c2onc(N)c2-c2cc(OC)c3c(c2)OCO3)cc1	33.8%
COc1cc(/C=C/c2cc(/C=C/c3ccc(O)c(OC)c3)n(C(=O)Nc3ccc(C)cc3)n2)ccc1O	-16% (active)
COc1cc(NC(=O)Nc2cnc(Nc3ccc(N4CCOCC4)cc3)nc2Oc2cccc(OC)c2)cc(OC)c1	23.2%
CC(=O)N[C@H](C(=O)N[C@@H](CCCNC(=N)N)C(=O)N[C@@H](CCCCN)C(=O)N[C@@H](CCCNC(=N)N)C(=O)NC(C(=O)N[C@@H](CC(C)C)C(=O)N[C@@H](CCCNC(=N)N)C(=O)N[C@@]1(C)CCC/C=C\CCC[C@@](C)(C(=O)N[C@@H](CCCNC(=N)N)C(=O)N[C@@H](CCC(=O)O)C(=O)N[C@@H](CC(C)C)C(=O)N[C@H](C(=O)N[C@@H](CCC(=O)O)C(N)=O)C(C)C)NC(=O)[C@H](CCC(N)=O)NC(=O)[C@H](CC(C)C)NC(=O)[C@H](CC(C)C)NC1=O)[C@@H](C)O)C(C)C (some centres not stated)	-53.9% (active)
Oc1ccc(/C=N/N=C2c3ccccc3-c3ccccc32)c(O)c1	93.7%
C[C@@H](C[C@H](CCO)c1ccccc1)c1ccc2ccccc2c1	-9.29% (active)
